# Experimental data as given in PubChem BioAssay (Tox21).
# Results filed as inconclusive are left out. Where a call stands in place of a potency, no number is given. Activity calls are given as the source filed them. The call rests on the fitted dose curve; in most records, active means well fitted inhibition curve with a large enough effect in the repeat runs; inconclusive means weak or mixed curves; inactive means no such curve, though single readings can be large or run the other way.
# Molecular target: Cytochrome P450 1A2 (Homo sapiens) (UniProt P05177)
# Sequence (P05177 whole entry, looked up): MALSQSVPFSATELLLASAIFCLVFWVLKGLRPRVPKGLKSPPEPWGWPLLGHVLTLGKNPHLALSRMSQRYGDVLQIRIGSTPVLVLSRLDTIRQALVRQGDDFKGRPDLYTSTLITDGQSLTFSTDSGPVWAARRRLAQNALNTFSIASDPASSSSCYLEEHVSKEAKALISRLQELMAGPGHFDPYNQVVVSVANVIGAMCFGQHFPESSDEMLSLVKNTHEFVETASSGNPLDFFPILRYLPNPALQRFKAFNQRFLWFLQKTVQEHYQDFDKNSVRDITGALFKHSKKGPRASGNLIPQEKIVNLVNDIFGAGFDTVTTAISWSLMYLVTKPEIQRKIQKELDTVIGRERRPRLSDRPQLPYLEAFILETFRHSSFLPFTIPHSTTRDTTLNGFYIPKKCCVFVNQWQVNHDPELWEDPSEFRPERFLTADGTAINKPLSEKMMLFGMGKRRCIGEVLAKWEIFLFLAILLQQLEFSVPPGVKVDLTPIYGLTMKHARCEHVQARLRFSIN
# Assay: Cytochrome P450 Family 1 Subfamily A Member 2 (CYP1A2) small molecule antagonists: luciferase reporter qHTS assay (AID 1671199); further: nearly all actives have a fitted effect of over 50% in size
# Conditions: P450-Glo CYP1A2 enzyme, luciferin luminescence, 1 h; series mostly up to 115 µM
# From the text: National Center for Advancing Translational Sciences [NCATS]
# U.S. Environmental Protection Agency [EPA]
# National Institutes of Environmental Health Sciences [NIEHS]
# National Toxicology Program [NTP]
# U.S. Food and Drug Administration [FDA]
# Cytochrome P450 (CYP) enzymes are membrane-bound hemeproteins that play a key role in metabolism of drugs and xenobiotics. Evaluation of the effect of chemicals on CYP isozymes is useful to minimize the adverse drug reactions and toxicities in drug development process. Tox21 chemicals were tested for their effect on CYP enzyme activities by using P450-Glo (TM) screening systems (Promega Corporation, Madison, WI). These systems provide a luminescent method containing proluciferin substrates and are converted to luciferin products by CYP isozymes. The luciferin products formed are detected with a luciferin detection reagent, and the amount of light produced is proportional to CYP activity. P450-Glo (TM) CYP1A2 screening system (Catalog. No. V9770) was used to detect the compounds that interfere in CYP1A2 activity. The positive control compound used for CYP1A2 assay is furafylline (Sigma-Aldrich, St. Louis, MO).
# Tox21 Assay Protocol Summary:
# Two ul of enzyme-substrate mix was dispensed into medium binding white/solid 1536-well plates (Greiner Bio-One North America Inc., Monroe, NC) using a BioRaptr Flying Reagent Dispenser (FRD, Beckman Coulter, Brea, CA). Compounds dissolved in DMSO and positive control (furafyllline) were transferred to the assay plates at 23 nl using a Pintool station (Wako, San Diego, CA). The assay plates were incubated at room temperature for 10 min. Then 2 ul of NADPH regeneration solution was added to each well of the assay plates using an FRD and incubated at room temperature for 1 h. The reaction was stopped by adding 4 ul of detection reagent using an FRD and after 20 min incubation at room temperature the luminescence signal was measured using a ViewLux plate reader (Perkin Elmer, Shelton, CT). Data were expressed as relative luminescence units.
# Potency means the concentration at half of the fitted maximal effect.
SMILES,Potency,"activity change, negative = inhibition"
CCO/C=C1\N=C(c2ccccc2)OC1=O,35.5 µM (active),–
O=Cc1ccccc1S(=O)(=O)O,inactive,–
C=C(C)C(=O)OCCOC1CC2CC1C1C=CCC21 (stereo not given),42.9 µM (active),–
CC1(C)CC(N)CC(C)(C)N1,inactive,–
Cc1ccc(S(=O)(=O)NC(=O)NN2CC3CCCC3C2)cc1 (stereo not given),inactive,–
CC(C)c1cc(C(C)C)cc(C(C)C)c1,inactive,–
O=C(OOC(=O)c1ccccc1)c1ccccc1,inactive,–
Nc1cc(S(=O)(=O)O)ccc1O,inactive,–
CCCCN1C(=O)c2ccccc2C1=O,2.61 µM (active),–
Cc1nnc(C(=O)NC(C)(C)c2nc(C(=O)NCc3ccc(F)cc3)c(O)c(=O)n2C)o1,inactive,–
CCCCCCCCS(=O)(=O)O,inactive,–
CN(C)CCCN(C)C,1.95 µM (active),–
O=C[C@@H](O)[C@H](O)[C@H](O)CO,inactive,–
O=C(O)Cc1ccccc1Oc1ccc(Cl)cc1Cl,inactive,–
Nc1ccc(C(=O)NCC(=O)O)cc1,inactive,–
Cc1cc(O)c(Cl)cc1C,25.2 µM (active),–
O=S(=O)(O)CC(O)CCl (stereo not given),inactive,–
CC(=O)SC[C@@H](C)C(=O)N1CCC[C@H]1C(=O)N[C@@H](Cc1ccccc1)C(=O)O,inactive,–
CC(=O)OCC(=O)[C@@]1(O)CC[C@H]2[C@@H]3CCC4=CC(=O)C=C[C@]4(C)[C@H]3[C@@H](O)C[C@@]21C,inactive,–
Cc1ccccc1C#N,inactive,–

SMILES,Potency,"activity change, negative = inhibition"
C=CCN1CCc2nc(N)sc2CC1,inactive,–
CCOC(=O)COc1ccc2c(C)c(CCN(CC)CC)c(=O)oc2c1Cl,inactive,–
C=CC(=O)OCCOCCOCC,inactive,–
O=C(c1ccccc1)c1cccc(O)c1,36.2 µM (active),–
CCCCCCCCCCCC(C)=O,inactive,–
COCCCOc1cc(C[C@@H](C[C@H](N)[C@@H](O)C[C@H](C(=O)NCC(C)(C)C(N)=O)C(C)C)C(C)C)ccc1OC,inactive,–
CC(C)(O)c1ccc(C(C)(C)O)cc1,inactive,–
CN(C)CCc1c[nH]c2ccc(C[C@H]3COC(=O)N3)cc12,inactive,–
CCCCCC(CC)OC(=O)CCCOc1ccc(Cl)cc1Cl (stereo not given),35.5 µM (active),–
O=C(O)CCCCCCCCCC(=O)O,inactive,–
O=S(=O)(O)c1ccc(Cl)cc1,inactive,–
N#Cc1cc(NC(=O)C(=O)O)c(Cl)c(NC(=O)C(=O)O)c1,inactive,–
N=C(N)N1CCc2ccccc2C1,–,0.421% [at 10.5 µM] (inactive)
CCCCN(CCCC)CCCCCCN(CCCC)CCCC,inactive,–
CCCCCCCCOCCC#N,inactive,–
C=CC(=O)OCC[N+](C)(C)C,inactive,–
N=C(N)S(=O)O,inactive,–
C[C@]12C=CC(=O)C=C1[C@@H](F)C[C@@H]1[C@@H]2[C@@H](O)C[C@@]2(C)[C@H]1CC[C@]2(O)C(=O)CO,inactive,–
CCOC(=O)c1ccc(N(C)C)cc1,5.03 µM (active),–
O=C(O)Cc1c(Cl)ccc(Cl)c1Cl,25.2 µM (active),–
